Bioassay records (PubChem)
RGS4 inh – inhibitors of human regulator of G protein signaling 4; P49798; Transcreener GDP fluorescence polarization, RGS4-accelerated GTP hydrolysis; Potency, µM (highest dose often 114 µM), actives largely listed as inhibitors; 390,000 compounds, 0.039% hits; AID 504845; further: nearly all actives have a fitted effect of over 75% in size
Target sequence (P49798 whole entry, looked up): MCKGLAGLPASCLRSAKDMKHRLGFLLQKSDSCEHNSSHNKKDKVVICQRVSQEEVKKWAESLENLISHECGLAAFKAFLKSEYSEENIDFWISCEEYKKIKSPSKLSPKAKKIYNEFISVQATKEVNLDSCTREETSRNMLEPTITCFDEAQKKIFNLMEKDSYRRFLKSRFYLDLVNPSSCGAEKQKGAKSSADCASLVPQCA
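MLSMR compounds (23 nl, pin-transferred) preincubated 10 min at room temperature with a 500nM (2x) first reagent, then RGS4 at 900nM (2x) plus Transcreener GDP mix added; fluorescence polarization (620/688 nm) read before and after 90 min at 30 °C.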
SW480 rerep – induces DNA re-replication in SW480 colon adenocarcinoma cells | SW480 DNA re-replication, Hoechst DNA content imaging, 48 h | Potency, µM (titrated, usually from 46.1 µM), actives largely listed as activators | 340,000 compounds, 1.8% hits; further: nearly all actives have a fitted effect of over 55% in size
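Per well, 250 cells were exposed to pinned compound for 48 hr. Nuclear DNA was visualised with Hoechst (40 min, 37 C) and total object intensity recorded by fluorescence scanning.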
TSG101-PTAP inh – blocks PTAP/TSG101 interaction to inhibit HIV-1 budding; Potency, µM (series often up to 115 µM), most hits filed as inhibitors; Fluorescence polarization, FITC-PTAP peptide / Tsg101 binding; 340,000 tested, under 10 active; AID 493005; active means well fitted inhibition curve with a large enough effect in the main read-out, with a control signal flat, not every such curve was filed as active; inconclusive means small, poorly fitted or top-dose-only effect, or effect the other way, or a change in a side signal; inactive means no such curve, though single readings can be large or run the other way
Target sequence (Q99816 whole entry, looked up): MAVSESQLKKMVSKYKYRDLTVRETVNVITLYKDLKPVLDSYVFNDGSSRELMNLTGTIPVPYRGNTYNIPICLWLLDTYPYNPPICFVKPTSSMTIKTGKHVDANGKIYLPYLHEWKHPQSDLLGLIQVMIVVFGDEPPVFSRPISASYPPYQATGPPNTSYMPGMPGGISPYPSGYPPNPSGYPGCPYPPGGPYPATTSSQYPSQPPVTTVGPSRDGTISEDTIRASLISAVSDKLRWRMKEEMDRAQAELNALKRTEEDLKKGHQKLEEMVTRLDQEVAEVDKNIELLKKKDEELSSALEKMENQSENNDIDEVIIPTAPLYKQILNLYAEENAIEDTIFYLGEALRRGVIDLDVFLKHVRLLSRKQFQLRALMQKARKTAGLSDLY
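Fluorescence polarization binding of Tsg101 binding domain (10 uM final) to FITC-labeled PTAP peptide (50 nM final) in HEPES pH 7.5 buffer with NaCl, Tween 20, EDTA, TCEP. Compounds added before peptide; binding 20 min at RT.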
KB-3-1 cytotox – KB-3-1 parental cell cytotoxicity | 400,000 compounds, 1.4% hits | KB-3-1 viability, CellTiter-Glo ATP luminescence, 72 h | Potency, µM (series often up to 46.1 µM), usual class: cytotoxic; further: nearly all actives have a fitted effect of over 60% in size
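Luminescent ATP read-out (CellTiter-Glo) measures survival of drug-naive KB-3-1 cells after 72 h compound exposure at 37 °C. Titration series was screened from lowest to highest concentration, with DMSO vehicle plates as background controls.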
KB-V1 MDR tox – kills drug-selected multidrug resistant KB-V1 cells; KB-V1 MDR cells viability, CellTiter-Glo, 72 h; Potency, µM (series often up to 46.1 µM), hits mostly cytotoxic; 400,000 compounds, 3.4% hits; further: nearly all actives have a fitted effect of over 60% in size
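KB-V1 MDR subline cells in DMEM (phenol-red free, 10% FBS) exposed to compounds in qHTS concentration series for 72 h at 37 degrees C. Viability read by CellTiter-Glo luminescence; concentration-effect curves fitted after normalization and correction.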
MCF10A rereplic – inducers of DNA re-replication in MCF 10A breast cells | MCF 10A DNA re-replication, Hoechst nuclear intensity, 48 h | Potency, µM (series often up to 46.1 µM), most hits filed as activators | 350,000 compounds, 2.9% hits | AID 624296; further: nearly all actives have a fitted effect of over 50% in size
Numbers stand for hits; n = inactive; u = inconclusive; x = no result given; [ ] = dose if it differs, or a comment. In the library only some 6.6% were active in any assay of this set; here they are far more common. Unless noted, the call rests on the fitted dose curve; in most records, active means well fitted curve in the direction sought with a large enough effect; inconclusive means small, poorly fitted or top-dose-only effect, or another doubt; inactive means no such curve, though single readings can be large; an effect the other way counts as inactive or inconclusive.

SMILES | RGS4 inh | SW480 rerep | TSG101-PTAP inh | KB-3-1 cytotox | KB-V1 MDR tox | MCF10A rereplic
CC1CCN(S(=O)(=O)c2ccc3c(c2)c(=O)c(C(=O)NCc2ccco2)cn3C)CC1 | n | n | n | u | 9.2µM | n
CCc1cc2c(cc3c(=O)n(CC(=O)NC(C)C)nc(CC)n32)s1 | n | x | x | x | x | x
COc1ccc(C=C2C=C(C(C)(C)C)C(=O)C(C(C)(C)C)=C2)cc1OC | n | u | n | u | u | 20.6µM
COc1ccccc1NC(=O)CSc1nnc(-c2ccoc2C)o1 | n | n | n | 12µM | u | n
CC(C)Cc1nn2c(=O)cc(COC(=O)c3ccc(NC(=O)C4CCCCC4)cc3)nc2s1 | n | x | x | x | x | x
CCCc1ccc(-c2cc(C(=O)NN3CCOCC3)c3ccccc3n2)cc1 | n | n | n | n | 5.2µM | n
Cc1cn2c(=O)cc(COc3ccc(NC(=O)c4ccc(C(C)(C)C)cc4)cc3)nc2s1 | n | x | x | n | n | x
O=C(N/N=C/c1ccc(Cl)cc1)c1sccc1OCc1ccc(F)cc1 | n | 9.2µM | n | 1.46µM | 1.3µM | 1.64µM
c1ccc2oc(C3=NNC(=NC4CC4)SC3)cc2c1 | n[11.4 µM] | u | n | 9.2µM | n | 11.6µM
CCc1nn2c(-c3ccccc3OC)ccnc2c1-c1ccccc1 | n | x | x | n | n | x
COc1ccc2nc(SCC(=O)Nc3ccccc3C#N)[nH]c2c1 | n | n | n | n | n | n
Cc1ccc(C)c(N2C(=O)N(Cc3cc(=O)n4ccccc4n3)c3ccccc3S2(=O)=O)c1 | n | x | x | u | n | x
Cc1ccccc1OCc1nnc(SCc2cc(=O)c3cc(F)ccc3[nH]2)n1C | n | x | x | 20.6µM | n | x
Cc1ccc2oc3c(c(=O)c2c1)C(c1ccc(OCC(N)=O)cc1)N(Cc1ccc2c(c1)OCO2)C3=O (configuration not stated) | n | x | x | n | n | x
CCOC(=O)c1cc2c(=O)n3ccccc3nc2n(CCOC)c1=NC(=O)c1c(-c2c(F)cccc2Cl)noc1C | n | u | n | u | u | 18µM
CCc1ccc(NC(=O)C2CCN(S(=O)(=O)c3cccc(-c4noc(C)n4)c3)CC2)cc1 | n | x | x | n | n | x
CCOc1ccccc1NC(=O)c1nn(-c2ccc(C)cc2)c(=O)n(C)c1=O | n | x | x | n | n | x
CCOc1ccc(Nc2sc(C(=O)c3ccc4c(c3)OCO4)c(N)c2S(=O)(=O)c2ccc(C)cc2)cc1 | n | x | x | n | n | x
Cc1ccc(C)c(Nc2ncnc3onc(C)c23)c1 | n | x | x | n | n | x
Cn1c(=O)oc2cc(S(=O)(=O)NC(CC(=O)O)c3cccc(Br)c3)ccc21 (configuration not stated) | n | x | x | n | n | x
C=CCSC(=C(C#N)C#N)c1cc2c([nH]1)CCCC2 | n | u | n | 18.4µM | u | u
CCC(=O)Nc1c(C#N)c2nc3ccccc3nc2n1-c1ccc(C)cc1 | n[11.4 µM] | u | n | n | u | 23µM
CSc1nc(-c2ccc(C)cc2)nc(C(Cl)Cl)n1 | n | n | n | 7.31µM | 18.4µM | u
CC(C)(C)OC(=O)N[C@@H](Cc1ccccc1)c1nnc(SCC(N)=O)o1 | n | n | n | n | n | n
C(=Nc1ccc2ccccc2n1)c1cccnc1 | x | x | x | n | n | x
SMILES | RGS4 inh | SW480 rerep | TSG101-PTAP inh | KB-3-1 cytotox | KB-V1 MDR tox | MCF10A rereplic
O=C1Nc2ccc(I)cc2C1=Cc1cc(Br)c(O)c(Br)c1 | x | x | x | n | n | x
CSCC[C@H](NC(=O)OC(C)(C)C)c1nnc(SCc2ccccc2)o1 | n | n | n | u | 9.2µM | n
COc1cccc(CNC(=O)c2c(C)nn(-c3cccc(C)c3)c2-n2cccc2)c1 | n | x | x | u | u | x
Cc1cc2c(cc1S(=O)(=O)CCC(=O)N1CCCC(C)C1)OCC(=O)N2 (configuration not stated) | n | x | x | n | u | x
CN(C)S(=O)(=O)c1cc(NC(=O)CSc2nn(-c3ccc(Cl)cc3)c(=S)s2)ccc1Cl | n | n | n | u | 16µM | n
COc1ccc(N(C(=O)CCl)C(C(=O)NCCc2ccccc2)c2cccs2)cc1Cl (configuration not stated) | n | u | n | 8.2µM | 13µM | 6.5µM
CCOC(=O)CC1(CC(=O)OCC)NC(=O)c2c(C)sc(C(=O)OCC)c2N1 | n | n | n | n | n | n
Cc1nc2cc(-c3ccccc3)sc2c(=O)n1N | n | n | n | 3.7µM | n | n
CN(C)c1ccc(C=NC2CCc3ccccc32)cc1 (configuration not stated) | x | x | x | n | n | x
O=C(NC(=S)N1CCN(c2nc(-c3ccccc3)cs2)CC1)c1cncc(Br)c1 | n | 16µM | n | u | u | 21µM
CCn1nc(NC(=O)c2ccncc2)c2cc3cccc(C)c3nc21 | n | n | n | n | n | n
Cc1cccc(OCCN2C(=O)C(=O)c3cc(C)ccc32)c1 | u | u | n | u | u | 18µM
COc1cc(C)c(C)cc1S(=O)(=O)Nc1cccc(-c2ccc(N3CCOCC3)nn2)c1 | n | x | x | u | u | x
COc1cc(OC)c2c(-c3cccc(-c4ccc(C(C)=O)cc4)c3)cc(=O)oc2c1 | n | 4.1µM | n | n | n | 0.65µM
COc1ccc(CNC(=O)c2ccc3c(c2)N(Cc2c(F)cccc2Cl)C(=O)CS3)cc1 | n | x | x | n | n | x
CN(C)S(=O)(=O)c1cccc(NC(=S)NC23CC4CC(CC(C4)C2)C3)c1 | n | u | n | n | n | u
Cn1nnc2cc(NC(=O)Nc3ccccc3F)ccc21 | x | x | x | n | n | x
COc1ccc(CCNC(=O)c2ccc3c(c2)CCN3S(=O)(=O)c2ccc(C)cc2)cc1 | n | x | x | n | u | x
Cc1ccc(C2C=C(c3ccccc3OC(F)F)Nc3ncnn32)cc1 (configuration not stated) | n | n | n | u | 20.6µM | n
COc1ccc(CCNC(=O)C2CCC(=O)N2Cc2ccccc2Cl)cc1OC (configuration not stated) | n | n | n | n | n | n
CN(C)c1ccc(/C=C(/C(=O)c2ccc(Cl)cc2Cl)n2cncn2)cc1 | n | 18µM | n | 23µM | 5.2µM | u
COc1ccccc1C(=O)Nc1ccc(C(=O)OCc2cc(=O)n3c4c(sc3n2)CCCC4)cc1 | n | x | x | x | x | x
COc1cccc(CNc2nc(NC(C)C)nc3ccsc23)c1OC | x | x | x | n | n | x
Cc1ccc(-c2csc(/C=C3/SC(C)C(=O)N3CC(=O)Nc3ccccc3F)n2)cc1 (configuration not stated) | n | u | n | n | n | 21µM
Cc1ccc(-c2nc(N3CCN(S(=O)(=O)c4ccc(F)cc4)CC3)c3ccc(Cl)cc3n2)cc1 | n | x | x | x | x | x
CCOC(=O)Cn1c(-c2cccnc2Cl)nc2cc(Cl)c(Cl)cc21 | n | n | n | n | 21µM | n
Cc1ccc(-c2cc(C(=O)OCC(=O)c3ccccc3)c3cccc(Cl)c3n2)cc1 | n | x | x | n | n | x
